Measured values published in PubChem BioAssay (NCI).
This is part of a sample that, as a whole, favours compounds with a hit. Of some 83,000 tested, about 20% had one in any assay.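 Activity criterion: percent growth below 10, measured after cells in 96-well plates were exposed to a single compound concentration for 48 hours.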 Unmarked numbers belong to inactive results. Active and inactive are the calls of the source.

Legend:
Test in all cases: NCI-60 one-dose screen, 48 h (100 = growth as untreated, 0 = no growth, -100 = all killed)
Details in all cases: 10 µM
RPMI-8226 leukemia = system: RPMI-8226 leukemia
OVCAR-8 ovarian = system: OVCAR-8 ovarian
OVCAR-5 ovarian = system: OVCAR-5 ovarian
OVCAR-4 ovarian = system: OVCAR-4 ovarian
SK-OV-3 ovarian = system: SK-OV-3 ovarian
IGROV1 ovarian = system: IGROV1 ovarian
OVCAR-3 ovarian = system: OVCAR-3 ovarian
NCI/ADR-RES ovarian = system: NCI/ADR-RES ovarian
T-47D breast = system: T-47D breast
BT-549 breast = system: BT-549 breast
MDA-MB-435 melanoma = system: MDA-MB-435 melanoma
SW-620 colon = system: SW-620 colon
MCF7 breast = system: MCF7 breast
HCT-116 colon = system: HCT-116 colon
HCC-2998 colon = system: HCC-2998 colon
KM12 colon = system: KM12 colon
HS 578T breast = system: HS 578T breast

Row | SMILES | growth (RPMI-8226 leukemia) | growth (OVCAR-8 ovarian) | growth (OVCAR-5 ovarian) [%] | growth (OVCAR-4 ovarian) | growth (SK-OV-3 ovarian) [%] | growth (IGROV1 ovarian) | growth (OVCAR-3 ovarian) | growth (NCI/ADR-RES ovarian) | growth (T-47D breast) | growth (BT-549 breast) [%] | growth (MDA-MB-435 melanoma) | growth (SW-620 colon) | growth (MCF7 breast) | growth (HCT-116 colon) | growth (HCC-2998 colon) [%] | growth (KM12 colon) | growth (HS 578T breast) [%]
1 | N#Cc1ncc(-c2ccc(C(F)(F)F)cc2)c(NCc2cc(C(F)(F)F)cc(C(F)(F)F)c2)n1 | -19.6% (active) | 30.6% | 57.3 | 21% | 62.6 | 40.6% | 11.4% | 25.5% | 9.88% (active) | 21.8 | 12.2% | 14.5% | 8.58% (active) | 7.85% (active) | 45 | 10.2% | –
2 | COc1ccc(/C=C/C(C)=N/OCC(=O)O)cc1 | 102% | 105% | 109 | 106% | 101 | 106% | 113% | 106% | 93.5% | 98.6 | 114% | 107% | 100% | 96.9% | 105 | 106% | –
3 | CCOC1(OCC)OC(c2ccccc2)=C(C#N)C(/C=C\c2ccccc2)C1(OCC)OCC (centres undefined) | 44.5% | 86.5% | 103 | 79.6% | 94.8 | 85.6% | 71.8% | – | – | 95.3 | 97.2% | 83.2% | – | 53.9% | 83.1 | 84.3% | 95.1
4 | COc1cc(-c2nnc(-c3c(-c4ccc(F)cc4)nc4ccccn34)o2)cc(OC)c1OC | 71.9% | 46.6% | 95.6 | 69.5% | 76 | 119% | 75.1% | 61.6% | 53.1% | 66.1 | 93.5% | 90% | 73.3% | 34.1% | 105 | 81.7% | –
5 | COc1ccc(Nc2ccnc(NCCNc3ccnc4cc(Cl)ccc34)n2)cc1 | -22.9% (active) | 59.5% | 51.2 | 37.1% | 74.7 | 24.6% | 60.3% | 66.8% | 34.9% | 61 | -39.1% (active) | 36.4% | 14.3% | 3.11% (active) | 41.1 | 62.2% | –
6 | COc1ccc(C2CC(c3ccc(N(C)C)cc3)=NN2c2ccc(S(N)(=O)=O)cc2)cc1 (centres undefined) | 34.1% | 42.3% | 84.3 | 48.6% | 70.3 | 56.6% | 54.7% | – | 36.9% | 75 | 36.9% | 58% | 20.5% | 18.7% | 75 | 29.1% | 96.7
7 | COc1ccc2c(c1)-c1c(c3cc(OC)ccc3n(CCN(C)C)c1=O)C2=O | -14.9% (active) | 4.46% (active) | 46.3 | -28.3% (active) | 28.7 | -25.6% (active) | 6.8% (active) | -1.87% (active) | 63.8% | 64.2 | 21.8% | -8.7% (active) | -0.273% (active) | -21.2% (active) | 34.9 | 8.92% (active) | –
8 | C[C@@H]1C=C2C(=O)O[C@@H]3CC[C@H](C1)[C@]23O | 75.8% | 78.3% | 104 | 76.5% | 105 | 42.2% | 66.9% | 93.2% | 26.3% | 54.4 | 57.7% | 48.8% | 36.8% | 48.7% | 99.9 | 100% | –
9 | Cc1nc2oc3ccccc3c(=O)c2cc1C(=O)NCc1ccccc1 | 80.4% | 90.4% | 81.8 | 67.9% | 110 | 102% | 93.3% | 55.4% | – | 88 | 65.3% | 72.4% | 43.8% | 59.8% | 37.9 | 31.3% | 105
10 | NC1(C(=O)O)CSSC1 | 100% | 40.7% | 113 | 76.8% | 108 | 90% | 93% | 59.8% | – | 85.4 | 89.4% | 99.4% | 43.4% | 83.1% | 118 | 93.4% | 53.6
11 | O=C(Nc1ccc(Cl)cc1)N1NC(c2ccc(Cl)cc2)C=C1c1ccccc1 (centres undefined) | 99.5% | 97% | 124 | 91.5% | 97 | 95.3% | 103% | 115% | 94% | 102 | 103% | 110% | 89.6% | 104% | 97.5 | 96.3% | –
